# According to the supplement of paper PMC10849652:
# Of roughly 8,800 targets only a part is listed; those with a hit were picked by preference. About 0.5% of all pairs of compound and target were hits. Values without a mark were called inactive.
# Tests used:
# Experiment in all cases: log2 fold change, soluble protein after heating vs DMSO (PISA); higher = thermal stabilisation; K562 lysate, 10 uM; active = over 0.2 and 3.5 SD of the protein, either way, in both replicates (recomputed)
# erlotinib = compound: C#Cc1cccc(Nc2ncnc3cc(OCCOC)c(OCCOC)cc23)c1 [erlotinib]
# Outline: (§1)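 K562 pellets were dounce-homogenised in PBS pH 7.4 with 1 mM MgCl2, and the crude extract at 1 mg/mL protein was treated with 10 μM compound for 30 min. Aliquots were heated for 3 min across 48°C-58°C, pooled, and brought to 0.5% NP-40 at 4°C; soluble protein was the supernatant after 21,000xg for 90 min. Soluble protein was quantified by TMTpro 16plex LC-MS/MS with channel sums equalised, and reported as log2 fold change in thermal stability against DMSO controls, with values from duplicates.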
# [1] = compound: C/C(=N\NC(=O)C1=CC(=CC=C1)S(=O)(=O)N2CCOCC2)/C3=C(C=CC(=C3)Cl)O
# Outline: as §1
# [2] = compound: C1=CC(=CC=C1C2=NC3=C(N2)C=C(C=C3)C(=O)N)OC4=CC=C(C=C4)Cl
# Outline: as §1
# [3] = compound: C1=CC2=C(C=CC(=C2)/C=C\3/C(=O)NC(=NCC4=CC=CS4)S3)N=C1
# Outline: as §1
# [4] = compound: C1=CC2=NC=CN=C2C=C1/C=C/3\C(=O)NC(=O)S3
# Outline: as §1
# [5] = compound: C1=CC=C(C=C1)C2=NC(=C(N2)C3=CC=NC=C3)C4=CC(=C(C=C4)Cl)O
# Outline: as §1
# [6] = compound: C1=CC=C2C(=C1)C3=NNC4=CC=CC(=C43)C2=O
# Outline: as §1
# [7] = compound: C1CCN(C1)C(=O)NC2=CC=CC(=C2)NC3=NC=C(C(=N3)NCCC4=CN=CN4)Br
# Outline: as §1
# [8] = compound: C1CN(CCC1(CC2=CC=C(C=C2)Cl)N)C3=NC=NC4=C3C=CN4
# Outline: as §1
# IRAK-1-4 Inhibitor I = compound: C1COCCN1CCN2C3=CC=CC=C3N=C2NC(=O)C4=CC(=CC=C4)[N+](=O)[O-] [IRAK-1-4 Inhibitor I]
# Outline: as §1
# ibrutinib = compound: C=CC(=O)N1CCC[C@@H](n2nc(-c3ccc(Oc4ccccc4)cc3)c3c(N)ncnc32)C1 [ibrutinib]
# Outline: as §1
# [9] = compound: CC(=O)c1cnc2ccc(-c3cc(Cl)c(O)c(Cl)c3)nc2c1N[C@H]1CC[C@H](CN(C)C)CC1
# Outline: as §1
# ralimetinib = compound: CC(C)(C)Cn1c(N)nc2ccc(-c3[nH]c(C(C)(C)C)nc3-c3ccc(F)cc3)nc21 [ralimetinib]
# Outline: as §1
# [10] = compound: CC(C)(O)CC(=O)NCCn1ccc2ncnc(Nc3ccc(Oc4cccc(C(F)(F)F)c4)c(Cl)c3)c21
# Outline: as §1
# [11] = compound: CC(C)C1=C2N=C(C=C(N2N=C1)NCC3=CC=CC=C3)NCCCCCCN
# Outline: as §1
# [12] = compound: CC1=C(C(CC(=O)N1)C2=CC=C(C=C2)C(F)(F)F)C(=O)NC3=C(C=C4C(=C3)C=NN4)F
# Outline: as §1
# [13] = compound: CC1=C(C2=C(C=C1)C(=O)C3=CC=CC=C3N2CCCN)C
# Outline: as §1
# [14] = compound: CC1=C(C=C(C=C1)NC(=O)C2=CC(=CC=C2)C(C)(C)C#N)NC3=CC4=C(C=C3)N=CN(C4=O)C
# Outline: as §1
# [15] = compound: CC1=C(C=C(C=C1)NC(=O)C2=CC(=CC=C2)N(C)C)NC(=O)C3=CC=C(C=C3)O
# Outline: as §1
# [16] = compound: CC1=CC=C(C=C1)SC2=C3C=C(SC3=CN=C2)C(=O)N
# Outline: as §1
# UniProt P50747, sequence (P50747 whole entry, looked up): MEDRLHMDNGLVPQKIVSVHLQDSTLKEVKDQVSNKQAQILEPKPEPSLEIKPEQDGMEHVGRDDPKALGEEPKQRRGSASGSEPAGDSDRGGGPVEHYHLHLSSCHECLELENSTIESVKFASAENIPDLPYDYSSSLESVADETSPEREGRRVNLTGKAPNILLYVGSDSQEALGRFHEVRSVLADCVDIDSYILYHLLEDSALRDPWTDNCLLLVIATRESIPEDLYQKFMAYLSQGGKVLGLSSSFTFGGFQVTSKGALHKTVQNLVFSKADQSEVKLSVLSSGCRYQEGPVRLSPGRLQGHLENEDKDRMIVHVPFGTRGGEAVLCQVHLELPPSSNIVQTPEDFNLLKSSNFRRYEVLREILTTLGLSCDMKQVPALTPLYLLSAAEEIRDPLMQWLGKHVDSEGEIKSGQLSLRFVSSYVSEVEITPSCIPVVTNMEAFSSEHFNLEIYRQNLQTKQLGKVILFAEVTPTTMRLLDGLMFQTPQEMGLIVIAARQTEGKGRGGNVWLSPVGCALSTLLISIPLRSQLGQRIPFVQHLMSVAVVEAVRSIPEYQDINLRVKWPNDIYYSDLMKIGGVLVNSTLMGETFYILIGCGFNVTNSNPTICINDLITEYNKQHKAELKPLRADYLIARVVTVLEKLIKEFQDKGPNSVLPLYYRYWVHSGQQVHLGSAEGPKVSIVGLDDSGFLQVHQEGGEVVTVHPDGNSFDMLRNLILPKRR
# UniProt P14866, sequence (P14866 whole entry, looked up): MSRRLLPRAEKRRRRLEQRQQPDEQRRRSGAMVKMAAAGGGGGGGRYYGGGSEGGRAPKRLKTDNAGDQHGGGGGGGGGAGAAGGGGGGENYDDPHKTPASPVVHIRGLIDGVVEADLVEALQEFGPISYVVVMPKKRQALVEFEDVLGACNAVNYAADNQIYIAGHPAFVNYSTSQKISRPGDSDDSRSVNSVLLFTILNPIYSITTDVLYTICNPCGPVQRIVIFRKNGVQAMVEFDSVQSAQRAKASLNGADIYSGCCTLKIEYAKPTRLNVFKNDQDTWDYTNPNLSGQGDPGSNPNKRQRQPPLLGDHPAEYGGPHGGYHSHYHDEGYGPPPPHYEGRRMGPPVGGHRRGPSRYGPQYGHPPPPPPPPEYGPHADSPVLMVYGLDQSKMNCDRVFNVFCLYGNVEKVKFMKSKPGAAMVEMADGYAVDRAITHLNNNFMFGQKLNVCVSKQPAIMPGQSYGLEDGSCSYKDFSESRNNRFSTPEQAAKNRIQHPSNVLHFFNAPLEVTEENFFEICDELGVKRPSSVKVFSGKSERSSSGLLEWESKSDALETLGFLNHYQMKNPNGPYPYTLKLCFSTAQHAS
# UniProt O00425, sequence (O00425 whole entry, looked up): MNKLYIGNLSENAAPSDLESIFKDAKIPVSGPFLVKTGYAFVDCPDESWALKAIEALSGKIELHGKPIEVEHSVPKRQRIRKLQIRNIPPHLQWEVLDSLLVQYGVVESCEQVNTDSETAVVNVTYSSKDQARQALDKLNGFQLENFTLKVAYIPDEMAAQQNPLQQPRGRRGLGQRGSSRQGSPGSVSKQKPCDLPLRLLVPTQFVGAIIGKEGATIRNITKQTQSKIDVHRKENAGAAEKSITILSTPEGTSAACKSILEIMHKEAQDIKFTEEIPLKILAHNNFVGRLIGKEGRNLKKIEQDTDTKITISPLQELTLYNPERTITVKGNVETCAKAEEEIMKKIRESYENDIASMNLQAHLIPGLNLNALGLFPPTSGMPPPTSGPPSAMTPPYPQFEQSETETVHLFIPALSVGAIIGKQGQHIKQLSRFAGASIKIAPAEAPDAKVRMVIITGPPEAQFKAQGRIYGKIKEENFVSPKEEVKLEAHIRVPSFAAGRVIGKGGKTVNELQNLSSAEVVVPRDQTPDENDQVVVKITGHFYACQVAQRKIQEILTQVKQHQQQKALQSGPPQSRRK
# UniProt P52655, sequence (P52655 whole entry, looked up): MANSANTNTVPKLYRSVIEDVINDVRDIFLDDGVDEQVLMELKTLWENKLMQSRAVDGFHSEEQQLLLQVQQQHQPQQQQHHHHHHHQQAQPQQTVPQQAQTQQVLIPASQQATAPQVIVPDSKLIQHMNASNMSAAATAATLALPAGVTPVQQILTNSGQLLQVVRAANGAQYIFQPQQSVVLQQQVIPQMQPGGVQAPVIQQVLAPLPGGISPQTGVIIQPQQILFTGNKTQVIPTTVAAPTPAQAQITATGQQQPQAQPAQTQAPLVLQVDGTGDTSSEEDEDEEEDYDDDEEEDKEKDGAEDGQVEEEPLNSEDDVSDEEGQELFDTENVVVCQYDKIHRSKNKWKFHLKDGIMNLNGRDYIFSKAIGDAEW
# UniProt Q969S8, sequence (Q969S8 whole entry, looked up): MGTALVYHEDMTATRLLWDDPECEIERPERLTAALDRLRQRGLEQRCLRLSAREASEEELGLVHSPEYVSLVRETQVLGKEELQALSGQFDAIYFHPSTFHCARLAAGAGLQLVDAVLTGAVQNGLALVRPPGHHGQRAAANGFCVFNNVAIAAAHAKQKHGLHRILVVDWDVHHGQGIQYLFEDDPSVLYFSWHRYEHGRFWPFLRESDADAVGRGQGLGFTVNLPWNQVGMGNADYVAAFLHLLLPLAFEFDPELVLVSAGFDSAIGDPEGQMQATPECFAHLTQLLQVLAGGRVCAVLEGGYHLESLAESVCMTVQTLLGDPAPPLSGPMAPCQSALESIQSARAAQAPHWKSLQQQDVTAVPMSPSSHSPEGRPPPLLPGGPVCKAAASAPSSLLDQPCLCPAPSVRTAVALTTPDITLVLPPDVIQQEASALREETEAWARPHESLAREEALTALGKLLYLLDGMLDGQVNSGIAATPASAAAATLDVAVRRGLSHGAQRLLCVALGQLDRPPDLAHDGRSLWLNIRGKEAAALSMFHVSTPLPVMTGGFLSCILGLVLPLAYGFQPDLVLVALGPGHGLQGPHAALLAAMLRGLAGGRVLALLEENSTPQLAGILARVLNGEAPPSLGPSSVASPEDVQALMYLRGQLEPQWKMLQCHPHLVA
# UniProt Q9NVX7, sequence (Q9NVX7 whole entry, looked up): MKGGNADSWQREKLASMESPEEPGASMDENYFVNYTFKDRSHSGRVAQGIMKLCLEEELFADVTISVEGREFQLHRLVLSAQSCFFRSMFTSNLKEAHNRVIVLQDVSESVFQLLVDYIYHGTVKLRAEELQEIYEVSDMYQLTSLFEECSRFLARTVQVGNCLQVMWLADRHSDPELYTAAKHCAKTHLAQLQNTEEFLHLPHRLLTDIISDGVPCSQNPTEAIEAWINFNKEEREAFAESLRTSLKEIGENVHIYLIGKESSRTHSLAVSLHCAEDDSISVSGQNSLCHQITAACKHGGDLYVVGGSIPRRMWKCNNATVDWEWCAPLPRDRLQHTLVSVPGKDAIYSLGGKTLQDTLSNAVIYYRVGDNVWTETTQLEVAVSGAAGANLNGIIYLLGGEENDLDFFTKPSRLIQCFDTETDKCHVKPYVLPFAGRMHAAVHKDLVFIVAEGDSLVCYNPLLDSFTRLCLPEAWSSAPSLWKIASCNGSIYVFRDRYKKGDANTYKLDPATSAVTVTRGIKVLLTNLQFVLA
# UniProt Q6DN03, sequence (Q6DN03 whole entry, looked up): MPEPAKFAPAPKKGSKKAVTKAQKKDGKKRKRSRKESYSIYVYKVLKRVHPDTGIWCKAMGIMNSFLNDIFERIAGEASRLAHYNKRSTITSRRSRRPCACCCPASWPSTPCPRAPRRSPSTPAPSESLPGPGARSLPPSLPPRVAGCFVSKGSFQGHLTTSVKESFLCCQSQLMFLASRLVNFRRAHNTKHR
# UniProt P15104, sequence (P15104 whole entry, looked up): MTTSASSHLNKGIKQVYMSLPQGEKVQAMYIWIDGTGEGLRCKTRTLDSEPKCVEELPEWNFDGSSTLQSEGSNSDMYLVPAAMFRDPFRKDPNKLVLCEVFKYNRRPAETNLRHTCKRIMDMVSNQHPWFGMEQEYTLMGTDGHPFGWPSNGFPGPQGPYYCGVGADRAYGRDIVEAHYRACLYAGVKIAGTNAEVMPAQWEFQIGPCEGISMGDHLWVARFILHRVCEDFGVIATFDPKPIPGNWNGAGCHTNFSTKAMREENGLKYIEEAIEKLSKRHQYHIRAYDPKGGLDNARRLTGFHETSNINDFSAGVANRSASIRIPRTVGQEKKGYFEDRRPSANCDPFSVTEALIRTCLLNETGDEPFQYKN
# UniProt Q0VDF9, sequence (Q0VDF9 whole entry, looked up): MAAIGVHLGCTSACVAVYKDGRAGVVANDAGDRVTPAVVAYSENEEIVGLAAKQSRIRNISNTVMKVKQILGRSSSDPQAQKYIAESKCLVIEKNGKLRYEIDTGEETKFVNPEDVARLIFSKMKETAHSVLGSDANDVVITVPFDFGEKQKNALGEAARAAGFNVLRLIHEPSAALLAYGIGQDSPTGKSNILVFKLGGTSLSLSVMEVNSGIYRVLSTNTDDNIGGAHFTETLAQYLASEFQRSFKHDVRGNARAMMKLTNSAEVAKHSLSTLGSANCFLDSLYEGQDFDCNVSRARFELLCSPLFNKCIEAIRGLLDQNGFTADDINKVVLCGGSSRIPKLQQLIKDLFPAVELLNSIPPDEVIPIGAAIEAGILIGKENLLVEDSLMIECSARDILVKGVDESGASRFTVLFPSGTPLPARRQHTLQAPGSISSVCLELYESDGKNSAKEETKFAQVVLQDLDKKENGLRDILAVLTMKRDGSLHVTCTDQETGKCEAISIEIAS
# UniProt Q96AB3, sequence (Q96AB3 whole entry, looked up): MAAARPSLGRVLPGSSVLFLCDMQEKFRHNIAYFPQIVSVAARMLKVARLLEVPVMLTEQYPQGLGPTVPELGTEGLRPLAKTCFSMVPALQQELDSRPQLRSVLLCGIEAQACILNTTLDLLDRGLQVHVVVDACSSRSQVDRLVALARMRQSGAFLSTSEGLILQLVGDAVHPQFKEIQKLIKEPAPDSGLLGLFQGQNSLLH
Target,log2 fold change (erlotinib),log2 fold change [1],log2 fold change [2],log2 fold change [3],log2 fold change [4],log2 fold change [5],log2 fold change [6],log2 fold change [7],log2 fold change [8],log2 fold change (IRAK-1-4 Inhibitor I),log2 fold change (ibrutinib),log2 fold change [9],log2 fold change (ralimetinib),log2 fold change [10],log2 fold change [11],log2 fold change [12],log2 fold change [13],log2 fold change [14],log2 fold change [15],log2 fold change [16]
HIST2H2BC (UniProt Q6DN03),-0.036,0.144,0.001,0.006,0.061,0.007,-0.012,0.043,0.04,-0.028,0.003,-0.052,-0.013,0.003,-0.055,0.066,0.029,-0.001,0.032,0.031
HDAC10 (UniProt Q969S8),0.064,0.126,0.035,-0.155,-0.201,-0.111,-0.043,-0.204,0.053,0.016,-0.038,0.019,-0.106,0.144,-0.207,-0.11,-0.088,0.037,0.022,0.017
GLYR1 (UniProt Q49A26),0.025,0.061,-0.018,0.021,0.041,0.029,-0.01,0.11,0.035,0.006,0.113,0.017,0.038,-0.15,0.033,0.07,-0.339 (active),0.126,0.106,0.032
IGF2BP3 (UniProt O00425),0.04,0.023,-0.007,0.003,0.005,0.024,-0.067,0.026,0,-0.018,0.006,-0.019,-0.012,0.011,0.024,-0.009,0.011,-0.047,0.007,0.021
HDAC2 (UniProt Q92769),-0.02,0.021,-0.001,0.012,-0.013,-0.004,-0.009,-0.013,-0.001,-0.017,0,-0.008,-0.005,-0.029,-0.001,-0.013,-0.01,-0.025,-0.016,-0.013
"HDLBP, A0A024R4E5",0.043,0.008,0.02,-0.001,-0.024,-0.001,-0.046,-0.003,0.004,-0.005,-0.034,-0.007,0.029,-0.014,-0.012,0.007,-0.004,-0.009,0.042,0.003
HMGN4 (UniProt O00479),0.015,0.238,0.063,-0.056,0.017,0.048,0.293,0.201,-0.044,-0.046,-0.067,0.051,-0.249,0,-0.097,-0.011,0.016,-0.014,-0.077,0.022
HSPA14 (UniProt Q0VDF9),0.014,0.025,-0.009,0.009,0.012,0.049,-0.035,0.018,0.014,0.003,0.004,-0.008,0.009,-0.013,-0.032,-0.02,-0.009,-0.012,0.033,0.004
ISOC2 (UniProt Q96AB3),-0.018,0.003,0.001,-0.035,-0.006,-0.072,0.003,-0.007,-0.001,0.053,0.017,-0.021,0.056,0.024,0.014,-0.004,-0.131,0.054,0.041,0.035
GTF2A1 (UniProt P52655),0.031,-0.008,0.015,0.026,-0.01,-0.038,-0.061,-0.04,-0.01,0.033,-0.009,-0.046,0.015,-0.016,-0.036,-0.069,-0.021,-0.013,0.008,-0.014
HNRNPAB isoform 3 (UniProt Q99729),-0.032,-0.214,0.017,-0.007,0.002,-0.001,-0.012,0.003,0,0.009,-0.029,-0.159,-0.037,0.006,-0.007,0.055,-0.003,-0.01,-0.013,0
KBTBD4 isoform 2 (UniProt Q9NVX7),0.09,0.013,0.036,0.013,-0.096,0.016,-0.073,-0.028,0.013,-0.017,0.051,-0.026,-0.069,0.009,-0.039,-0.156,-0.045,0.142,-0.014,0.031
GLUL (UniProt P15104),-0.003,0.032,-0.002,0.029,-0.03,0.005,0.007,0.013,0.017,-0.017,0.031,0.004,0.006,-0.002,-0.008,0.026,0.023,-0.117,-0.011,0.031
HLCS (UniProt P50747),0.019,-0.071,0.013,0.03,-0.017,-0.004,-0.019,0.008,-0.034,-0.008,0.012,0.023,-0.005,-0.019,-0.025,0.018,-0.015,0.029,0.057,-0.032
HNRNPL (UniProt P14866),0.054,0.073,0.022,-0.007,0.013,0.033,-0.041,-0.017,-0.003,0.014,-0.015,0.012,0.047,0.046,0.051,0,0.021,0.001,0.058,0.032
GSE1 (UniProt Q14687),0.012,-0.022,0.025,0.003,-0.001,-0.013,-0.048,-0.032,-0.018,-0.011,0.006,-0.021,0.015,-0.026,-0.004,-0.009,0.008,-0.055,0.035,-0.016
